# Over roughly 81,000 sequences, “one-hybrid fitness for binding parS DNA” has its median near -0.17; the highest 2% begin near 0.51. The sample as a whole holds a higher share of the highest values than the screen did.
# B1: Caulobacter ParB omega fusion; a variant is named by its letters at X, in order, B8GW30 (parent)
# chain: MESVVVGEPGMSEGRRGLGRGLSALLGEVDAAPAQAPGEQLGGSREAPIEILQRNPDQPRRTFREEDLEDLSNSIREKGVLQPILVRPSPDTAGEYQIVAGERAWRAAQRAGLKTVPIMVRELDDLAVLEIGIIENVQRADLNVLEEALSYKVLMEKFERTQENIAQTIGKSXSHVANXMRLLXLPDEVQSYLVSGELTAXHARAIAAAADPVALAKQIIEGGLSVRETEALARKAPNLSAGKSKGGRPPRVKDTDTQALESDLSSVLGLDVSIDHRGSTGTLTITYATLEQLDDLCNRLTRGI
# Variants of: B1
# Test: one-hybrid fitness for binding parS DNA (scaled: cognate 1, non-cognate 0); higher = stronger binding
# Conditions: with parS DNA site
# How it was run: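 Selection: bacterial one-hybrid in E. coli USO, HIS3 reporter with the site 19 bp from the promoter, 48 hours at 37°C on M9-minus-histidine plus 0.1 mM IPTG and 5 mM 3-AT. Libraries were Caulobacter ParB with four randomised specificity codons, sequenced on Illumina before and after selection. Fitness is the rescaled log change in variant-to-wild-type read ratio, anchored to the cognate and non-cognate sites.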
row,Variant,one-hybrid fitness for binding parS DNA
1,ELGN,≤ 0.2
2,PYSK,≤ 0.2
3,NITG,≤ 0.2
4,KRPK,≤ 0.2
5,EVIR,≤ 0.2
6,FSHN,≤ 0.2
7,RCFI,≤ 0.2
8,IRLE,≤ 0.2
9,PFDT,≤ 0.2
10,RSFA,0.558
11,RCFA,0.589
12,RWFA,0.298
13,RDFA,≤ 0.2
14,RNFA,0.301
15,RPFA,≤ 0.2
16,IFQR,≤ 0.2
17,PTLA,≤ 0.2
18,RHAG,0.969
19,RHAD,≤ 0.2
20,RHFG,0.876
21,RHFF,≤ 0.2
22,RHFY,0.377
23,RHAH,0.202
24,DYKT,≤ 0.2
25,SRQA,≤ 0.2

row,Variant,one-hybrid fitness for binding parS DNA
1,DEKR,≤ 0.2
2,SVMF,≤ 0.2
3,RPFT,≤ 0.2
4,RSFH,≤ 0.2
5,RSFN,0.383
6,REFT,≤ 0.2
7,RCFT,0.955
8,RSFT,0.751
9,WLLH,≤ 0.2
10,REVI,≤ 0.2
11,SAPY,≤ 0.2
12,RRWF,≤ 0.2
13,RTWF,0.275
14,RRWK,≤ 0.2
15,RLWQ,≤ 0.2
16,RRWG,0.906
17,RTWQ,≤ 0.2
18,RLWG,0.995
19,RMWY,0.497
20,RMWR,≤ 0.2
21,RLWR,≤ 0.2
22,RMWG,0.991
23,RTWG,1.03
24,CQNS,≤ 0.2
25,QVGP,≤ 0.2

row,Variant,one-hybrid fitness for binding parS DNA
1,QTRM,≤ 0.2
2,ARLQ,≤ 0.2
3,CHSG,≤ 0.2
4,RCML,0.201
5,PFAT,≤ 0.2
6,QRRC,≤ 0.2
7,SRTM,≤ 0.2
8,KSRC,≤ 0.2
9,RHWM,≤ 0.2
10,KFWG,≤ 0.2
11,RKWF,0.219
12,RIWG,0.985
13,RIWM,0.361
14,RHWG,0.844
15,RKWG,0.952
16,RKWY,0.393
17,RHWQ,≤ 0.2
18,DFWG,≤ 0.2
19,RFWG,0.744
20,RIWY,0.471
21,KKLC,≤ 0.2
22,FRWG,≤ 0.2
23,IIKT,≤ 0.2
24,IYPT,≤ 0.2
25,DRGE,≤ 0.2

row,Variant,one-hybrid fitness for binding parS DNA
1,FVTP,≤ 0.2
2,HMNE,≤ 0.2
3,PPQC,≤ 0.2
4,RERK,≤ 0.2
5,DGKG,≤ 0.2
6,IFLY,≤ 0.2
7,DNYC,≤ 0.2
8,ALFC,≤ 0.2
9,RSWG,0.93
10,REWG,≤ 0.2
11,RAWG,0.989
12,RPWG,≤ 0.2
13,RAWK,≤ 0.2
14,RAWM,0.35
15,RSWF,≤ 0.2
16,RDWG,≤ 0.2
17,RCWG,1.02
18,NGLR,≤ 0.2
19,NTER,≤ 0.2
20,REFQ,≤ 0.2
21,WDSN,≤ 0.2
22,KYTC,≤ 0.2
23,TIAK,≤ 0.2
24,PMKR,≤ 0.2
25,RLKG,0.945

row,Variant,one-hybrid fitness for binding parS DNA
1,RLKP,≤ 0.2
2,RLKH,0.247
3,RLVG,0.991
4,RLVQ,≤ 0.2
5,RLVK,≤ 0.2
6,QRLA,≤ 0.2
7,IESL,≤ 0.2
8,KWDD,≤ 0.2
9,RVDC,0.846
10,RVDM,0.258
11,RVDF,≤ 0.2
12,RVNE,≤ 0.2
13,RVNR,≤ 0.2
14,RVNC,0.947
15,YLAV,≤ 0.2
16,CPVL,≤ 0.2
17,ANSF,≤ 0.2
18,GFRL,≤ 0.2
19,RRAR,≤ 0.2
20,RRAG,0.738
21,RRAP,≤ 0.2
22,RRFG,0.831
23,RRFD,≤ 0.2
24,RRFM,≤ 0.2
25,SKVG,≤ 0.2

row,Variant,one-hybrid fitness for binding parS DNA
1,CPAW,≤ 0.2
2,QCMI,≤ 0.2
3,DCNA,≤ 0.2
4,RHIA,0.316
5,DHNA,≤ 0.2
6,RHRA,0.58
7,RHDA,0.545
8,RHPA,≤ 0.2
9,RHYA,0.562
10,RHNA,0.543
11,WLCT,≤ 0.2
12,EVML,≤ 0.2
13,IDCL,≤ 0.2
14,LAVM,≤ 0.2
15,TSYY,≤ 0.2
16,APPD,≤ 0.2
17,GVQC,≤ 0.2
18,TPMT,≤ 0.2
19,IMES,≤ 0.2
20,QKYV,≤ 0.2
21,NYKT,≤ 0.2
22,QTEY,≤ 0.2
23,RAAH,≤ 0.2
24,RAAS,1
25,RAFS,1.02

row,Variant,one-hybrid fitness for binding parS DNA
1,RAAD,≤ 0.2
2,RAFP,≤ 0.2
3,RAFN,0.426
4,FSYG,≤ 0.2
5,WYKS,≤ 0.2
6,CKSM,≤ 0.2
7,QYLA,≤ 0.2
8,RTRS,0.83
9,RSHY,0.491
10,RTLD,≤ 0.2
11,RTHY,0.544
12,RTIP,≤ 0.2
13,RTRH,0.4
14,RCHY,0.46
15,RTLN,0.43
16,RTIS,1.01
17,RTLS,1.01
18,RTIH,≤ 0.2
19,RTRP,≤ 0.2
20,APQT,≤ 0.2
21,KERF,≤ 0.2
22,LPLK,≤ 0.2
23,GVFL,≤ 0.2
24,VTMY,≤ 0.2
25,RDTG,≤ 0.2

row,Variant,one-hybrid fitness for binding parS DNA
1,RTSN,0.422
2,RTSD,≤ 0.2
3,RTYS,1
4,RTWS,1.05
5,RTSS,0.938
6,RTPH,≤ 0.2
7,RTYD,≤ 0.2
8,RTYP,≤ 0.2
9,RTWD,0.22
10,RTPN,0.211
11,RTWP,0.271
12,RTPS,0.822
13,NVPD,≤ 0.2
14,TDEP,≤ 0.2
15,APNE,≤ 0.2
16,FINR,≤ 0.2
17,PGNR,≤ 0.2
18,YRNV,≤ 0.2
19,PVLC,≤ 0.2
20,WSCE,≤ 0.2
